Measured values reported in publication PMC11062922 (Nature Chemical Biology, 2023).
Read-outs that look alike come from different tables or passages of the source.

Key:
MARK4 = conditions: read-out: apparent Kd, n = 1
NTRK1 = conditions: read-out: apparent Kd, n = 1
[1] = compound concentrations:100 nM and 1000 nM (sheet 'Lestaurtinib' of Supplementary Table 1),run:Lestaurtinib_02724_R3,Plate:MR021
[2] = compound concentrations:100 nM and 1000 nM (sheet 'Lestaurtinib' of Supplementary Table 1),run:Lestaurtinib_02741_R2,Plate:MR023
[3] = compound concentrations:100 nM and 1000 nM (sheet 'Lestaurtinib' of Supplementary Table 1),run:Lestaurtinib_02741_R3,Plate:MR023
[4] = compound concentrations:100 nM and 1000 nM (sheet 'Lestaurtinib' of Supplementary Table 1),run:Lestaurtinib_02748_R1,Plate:MR024

Lestaurtinib
potency estimated from few doses (MARK4; [1]): 113 nM | potency estimated from few doses (MARK4; [2]): 144 nM | potency estimated from few doses (MARK4; [3]): 82.4 nM | potency estimated from few doses (MARK4; [4]): 151 nM | potency estimated from few doses (MARK4; compound concentrations:100 nM and 1000 nM (sheet 'Lestaurtinib' of Supplementary Table 1),run:Lestaurtinib_02748_R2,Plate:MR024): 97.8 nM | potency estimated from few doses (MARK4; compound concentrations:100 nM and 1000 nM (sheet 'Lestaurtinib' of Supplementary Table 1),run:Lestaurtinib_02748_R3,Plate:MR024): 98.7 nM | potency estimated from few doses (MARK4; compound concentrations:100 nM and 1000 nM (sheet 'Lestaurtinib' of Supplementary Table 1),run:Lestaurtinib_02752_R1,Plate:MR025): 84.2 nM | potency estimated from few doses (MARK4; compound concentrations:100 nM and 1000 nM (sheet 'Lestaurtinib' of Supplementary Table 1),run:Lestaurtinib_02752_R3,Plate:MR025): 113 nM | potency estimated from few doses (MARK4; compound concentrations:100 nM and 1000 nM (sheet 'Lestaurtinib' of Supplementary Table 1),run:Lestaurtinib_02765_R1,Plate:MR026): 86.1 nM | potency estimated from few doses (MARK4; compound concentrations:100 nM and 1000 nM (sheet 'Lestaurtinib' of Supplementary Table 1),run:Lestaurtinib_02765_R3,Plate:MR026): 95.3 nM | potency estimated from few doses (MARK4; compound concentrations:100 nM and 1000 nM (sheet 'Lestaurtinib' of Supplementary Table 1),run:Lestaurtinib_02766_R1,Plate:MR027): 154 nM | potency estimated from few doses (MARK4; compound concentrations:100 nM and 1000 nM (sheet 'Lestaurtinib' of Supplementary Table 1),run:Lestaurtinib_02766_R2,Plate:MR027): 63.6 nM | potency estimated from few doses (MARK4; compound concentrations:100 nM and 1000 nM (sheet 'Lestaurtinib' of Supplementary Table 1),run:Lestaurtinib_02766_R3,Plate:MR027): 76.7 nM | potency estimated from few doses (MARK4; compound concentrations:100 nM and 1000 nM (sheet 'Lestaurtinib' of Supplementary Table 1),run:Lestaurtinib_02768_R1,Plate:MR028): 92.1 nM | potency estimated from few doses (MARK4; compound concentrations:100 nM and 1000 nM (sheet 'Lestaurtinib' of Supplementary Table 1),run:Lestaurtinib_02768_R3,Plate:MR028): 80.6 nM | potency estimated from few doses (MARK4; compound concentrations:100 nM and 1000 nM (sheet 'Lestaurtinib' of Supplementary Table 1),run:Lestaurtinib_02795_R1,Plate:MR022): 115 nM | potency estimated from few doses (MARK4; compound concentrations:100 nM and 1000 nM (sheet 'Lestaurtinib' of Supplementary Table 1),run:Lestaurtinib_02795_R2,Plate:MR022): 157 nM | potency estimated from few doses (MARK4; compound concentrations:100 nM and 1000 nM (sheet 'Lestaurtinib' of Supplementary Table 1),run:Lestaurtinib_02802_R2,Plate:MR029): 86 nM | potency estimated from few doses (MARK4; compound concentrations:100 nM and 1000 nM (sheet 'Lestaurtinib' of Supplementary Table 1),run:Lestaurtinib_02802_R3,Plate:MR029): 77.8 nM | potency estimated from few doses (MARK4; compound concentrations:100 nM and 1000 nM (sheet 'Lestaurtinib' of Supplementary Table 1),run:Lestaurtinib_02896_R2,Plate:MR030): 141 nM | potency estimated from few doses (MARK4; compound concentrations:100 nM and 1000 nM (sheet 'Lestaurtinib' of Supplementary Table 1),run:Lestaurtinib_02896_R3,Plate:MR030): 87.4 nM | potency estimated from few doses (MARK4; compound concentrations:100 nM and 1000 nM (sheet 'Lestaurtinib' of Supplementary Table 1),run:Lestaurtinib_03172_R1,Plate:MR031): 86.8 nM | potency estimated from few doses (MARK4; compound concentrations:100 nM and 1000 nM (sheet 'Lestaurtinib' of Supplementary Table 1),run:Lestaurtinib_03172_R2,Plate:MR031): 297 nM | potency estimated from few doses (MARK4; compound concentrations:100 nM and 1000 nM (sheet 'Lestaurtinib' of Supplementary Table 1),run:Lestaurtinib_03252_R1,Plate:MR032): 41.6 nM | potency estimated from few doses (MARK4; compound concentrations:100 nM and 1000 nM (sheet 'Lestaurtinib' of Supplementary Table 1),run:Lestaurtinib_03252_R2,Plate:MR032): 59.5 nM | potency estimated from few doses (MARK4; compound concentrations:100 nM and 1000 nM (sheet 'Lestaurtinib' of Supplementary Table 1),run:Lestaurtinib_03260_R1,Plate:MR033): 469 nM | potency estimated from few doses (MARK4; compound concentrations:100 nM and 1000 nM (sheet 'Lestaurtinib' of Supplementary Table 1),run:Lestaurtinib_03260_R2,Plate:MR033): 609 nM | potency estimated from few doses (MARK4; compound concentrations:100 nM and 1000 nM (sheet 'Lestaurtinib' of Supplementary Table 1),run:Lestaurtinib_03260_R3,Plate:MR033): 165 nM | potency estimated from few doses (NTRK1; compound concentrations:100 nM and 1000 nM (sheet 'Lestaurtinib' of Supplementary Table 1),run:Lestaurtinib_02339_R2,Plate:MR001): 1580 nM | potency estimated from few doses (NTRK1; compound concentrations:100 nM and 1000 nM (sheet 'Lestaurtinib' of Supplementary Table 1),run:Lestaurtinib_02339_R3,Plate:MR001): 1910 nM | potency estimated from few doses (NTRK1; compound concentrations:100 nM and 1000 nM (sheet 'Lestaurtinib' of Supplementary Table 1),run:Lestaurtinib_02364_R1,Plate:MR002): 893 nM | potency estimated from few doses (NTRK1; compound concentrations:100 nM and 1000 nM (sheet 'Lestaurtinib' of Supplementary Table 1),run:Lestaurtinib_02364_R2,Plate:MR002): 971 nM | potency estimated from few doses (NTRK1; compound concentrations:100 nM and 1000 nM (sheet 'Lestaurtinib' of Supplementary Table 1),run:Lestaurtinib_02364_R3,Plate:MR002): 789 nM | potency estimated from few doses (NTRK1; compound concentrations:100 nM and 1000 nM (sheet 'Lestaurtinib' of Supplementary Table 1),run:Lestaurtinib_02381_R1,Plate:MR004): 763 nM | potency estimated from few doses (NTRK1; compound concentrations:100 nM and 1000 nM (sheet 'Lestaurtinib' of Supplementary Table 1),run:Lestaurtinib_02381_R2,Plate:MR004): 626 nM | potency estimated from few doses (NTRK1; compound concentrations:100 nM and 1000 nM (sheet 'Lestaurtinib' of Supplementary Table 1),run:Lestaurtinib_02381_R3,Plate:MR004): 1330 nM | potency estimated from few doses (NTRK1; compound concentrations:100 nM and 1000 nM (sheet 'Lestaurtinib' of Supplementary Table 1),run:Lestaurtinib_02407_R1,Plate:MR005): 1580 nM | potency estimated from few doses (NTRK1; compound concentrations:100 nM and 1000 nM (sheet 'Lestaurtinib' of Supplementary Table 1),run:Lestaurtinib_02422_R1,Plate:MR006): 1590 nM | potency estimated from few doses (NTRK1; compound concentrations:100 nM and 1000 nM (sheet 'Lestaurtinib' of Supplementary Table 1),run:Lestaurtinib_02422_R2,Plate:MR006): 1420 nM | potency estimated from few doses (NTRK1; compound concentrations:100 nM and 1000 nM (sheet 'Lestaurtinib' of Supplementary Table 1),run:Lestaurtinib_02437_R2,Plate:MR007): 1490 nM | potency estimated from few doses (NTRK1; compound concentrations:100 nM and 1000 nM (sheet 'Lestaurtinib' of Supplementary Table 1),run:Lestaurtinib_02437_R3,Plate:MR007): 113 nM | potency estimated from few doses (NTRK1; compound concentrations:100 nM and 1000 nM (sheet 'Lestaurtinib' of Supplementary Table 1),run:Lestaurtinib_02438_R1,Plate:MR008): 1000 nM | potency estimated from few doses (NTRK1; compound concentrations:100 nM and 1000 nM (sheet 'Lestaurtinib' of Supplementary Table 1),run:Lestaurtinib_02438_R2,Plate:MR008): 1530 nM | potency estimated from few doses (NTRK1; compound concentrations:100 nM and 1000 nM (sheet 'Lestaurtinib' of Supplementary Table 1),run:Lestaurtinib_02443_R1,Plate:MR009): 796 nM | potency estimated from few doses (NTRK1; compound concentrations:100 nM and 1000 nM (sheet 'Lestaurtinib' of Supplementary Table 1),run:Lestaurtinib_02473_R1,Plate:MR010): 695 nM | potency estimated from few doses (NTRK1; compound concentrations:100 nM and 1000 nM (sheet 'Lestaurtinib' of Supplementary Table 1),run:Lestaurtinib_02473_R2,Plate:MR010): 826 nM | potency estimated from few doses (NTRK1; compound concentrations:100 nM and 1000 nM (sheet 'Lestaurtinib' of Supplementary Table 1),run:Lestaurtinib_02482_R2,Plate:MR011): 894 nM | potency estimated from few doses (NTRK1; compound concentrations:100 nM and 1000 nM (sheet 'Lestaurtinib' of Supplementary Table 1),run:Lestaurtinib_02482_R3,Plate:MR011): 649 nM | potency estimated from few doses (NTRK1; compound concentrations:100 nM and 1000 nM (sheet 'Lestaurtinib' of Supplementary Table 1),run:Lestaurtinib_02487_R2,Plate:MR012): 1150 nM | potency estimated from few doses (NTRK1; compound concentrations:100 nM and 1000 nM (sheet 'Lestaurtinib' of Supplementary Table 1),run:Lestaurtinib_02487_R3,Plate:MR012): 921 nM | potency estimated from few doses (NTRK1; compound concentrations:100 nM and 1000 nM (sheet 'Lestaurtinib' of Supplementary Table 1),run:Lestaurtinib_02496_R1,Plate:MR013): 946 nM | potency estimated from few doses (NTRK1; compound concentrations:100 nM and 1000 nM (sheet 'Lestaurtinib' of Supplementary Table 1),run:Lestaurtinib_02496_R2,Plate:MR013): 1400 nM | potency estimated from few doses (NTRK1; compound concentrations:100 nM and 1000 nM (sheet 'Lestaurtinib' of Supplementary Table 1),run:Lestaurtinib_02496_R3,Plate:MR013): 828 nM | potency estimated from few doses (NTRK1; compound concentrations:100 nM and 1000 nM (sheet 'Lestaurtinib' of Supplementary Table 1),run:Lestaurtinib_02566_R2,Plate:MR014): 898 nM | potency estimated from few doses (NTRK1; compound concentrations:100 nM and 1000 nM (sheet 'Lestaurtinib' of Supplementary Table 1),run:Lestaurtinib_02572_R1,Plate:MR015): 810 nM | potency estimated from few doses (NTRK1; compound concentrations:100 nM and 1000 nM (sheet 'Lestaurtinib' of Supplementary Table 1),run:Lestaurtinib_02572_R3,Plate:MR015): 974 nM | potency estimated from few doses (NTRK1; compound concentrations:100 nM and 1000 nM (sheet 'Lestaurtinib' of Supplementary Table 1),run:Lestaurtinib_02577_R2,Plate:MR016): 1300 nM | potency estimated from few doses (NTRK1; compound concentrations:100 nM and 1000 nM (sheet 'Lestaurtinib' of Supplementary Table 1),run:Lestaurtinib_02584_R2,Plate:MR017): 1000 nM | potency estimated from few doses (NTRK1; compound concentrations:100 nM and 1000 nM (sheet 'Lestaurtinib' of Supplementary Table 1),run:Lestaurtinib_02601_R1,Plate:MR018): 1580 nM | potency estimated from few doses (NTRK1; compound concentrations:100 nM and 1000 nM (sheet 'Lestaurtinib' of Supplementary Table 1),run:Lestaurtinib_02601_R2,Plate:MR018): 673 nM | potency estimated from few doses (NTRK1; compound concentrations:100 nM and 1000 nM (sheet 'Lestaurtinib' of Supplementary Table 1),run:Lestaurtinib_02601_R3,Plate:MR018): 924 nM | potency estimated from few doses (NTRK1; compound concentrations:100 nM and 1000 nM (sheet 'Lestaurtinib' of Supplementary Table 1),run:Lestaurtinib_02606_R2,Plate:MR019): 1210 nM | potency estimated from few doses (NTRK1; compound concentrations:100 nM and 1000 nM (sheet 'Lestaurtinib' of Supplementary Table 1),run:Lestaurtinib_02606_R3,Plate:MR019): 1600 nM | potency estimated from few doses (NTRK1; compound concentrations:100 nM and 1000 nM (sheet 'Lestaurtinib' of Supplementary Table 1),run:Lestaurtinib_02624_R1,Plate:MR020): 1300 nM | potency estimated from few doses (NTRK1; compound concentrations:100 nM and 1000 nM (sheet 'Lestaurtinib' of Supplementary Table 1),run:Lestaurtinib_02624_R2,Plate:MR020): 614 nM | potency estimated from few doses (NTRK1; compound concentrations:100 nM and 1000 nM (sheet 'Lestaurtinib' of Supplementary Table 1),run:Lestaurtinib_02624_R3,Plate:MR020): 873 nM | potency estimated from few doses (NTRK1; compound concentrations:100 nM and 1000 nM (sheet 'Lestaurtinib' of Supplementary Table 1),run:Lestaurtinib_02724_R2,Plate:MR021): 691 nM | potency estimated from few doses (NTRK1; [1]): 628 nM | potency estimated from few doses (NTRK1; compound concentrations:100 nM and 1000 nM (sheet 'Lestaurtinib' of Supplementary Table 1),run:Lestaurtinib_02741_R1,Plate:MR023): 772 nM | potency estimated from few doses (NTRK1; [2]): 783 nM | potency estimated from few doses (NTRK1; [3]): 1330 nM | potency estimated from few doses (NTRK1; [4]): 922 nM
